Reference: ChEMBL document CHEMBL3988442, “University of Dundee, Small-Polar-MMV Screening Library” (2021)
In all, about 85,000 compounds went through this assay and about 440 (0.52%) showed an effect of 50% or more. This excerpt belongs to a sample that is enriched for strong results.

Assay: In vitro enzyme assay to detect hydrolysis of chlorophenol red-beta-D-[…] directly proportional to the number of Toxoplasma stably expressing beta-galactosidase
Format: functional, organism-based, Toxoplasma gondii
Parameters: scale not given: in the data most compounds retested in dose-response had high values

Q: Which “Percent Effect” value (10 µM) does the source give for `CCN(CC)CCNC(=O)c1ccc(-n2ccc3ccccc32)s1` here?
A: The value was 63.07%.

Q: For `COCC(=O)N1C[C@@H](OCc2cccnc2)[C@H]2OCCC[C@@H]21.O=C(O)C(F)(F)F`, which “Percent Effect” value (10 µM) is on record?
A: Its value is 1.724%.

Q: With `CCOC1CCCN(C(=O)c2ccc(C)[nH]c2=O)C1` (stereo unspecified) as the compound, how does the “Percent Effect” value (50 µM) read?
A: Its value is 1.701%.

Q: With `NC(=O)COC(=O)c1cc(Cl)cc(C(F)(F)F)c1` as the compound, how does the “Percent Effect” value (50 µM) read?
A: Its value is -16.81%.

Q: For `CC(C)c1nc(CN2CCCC3(CCNC3)C2)co1` (stereo unspecified), which “Percent Effect” value (50 µM) is on record?
A: The value was -11.26%.

Q: Which “Percent Effect” value (10 µM) does the source give for `Clc1ccccc1C1(c2ccnc(CC3CC3)n2)CCNCC1` here?
A: The value was 35.91%.

Q: With `CN(C)c1ncccc1N` as the compound, how does the “Percent Effect” value (50 µM) read?
A: The value was 1.469%.

Q: With `CC(C)CCC(=O)N1CCN(c2ncnc3nc(N)ccc23)CC1` as the compound, how does the “Percent Effect” value (10 µM) read?
A: The value was 1.58%.

Q: For `CSCc1ccc(C(=O)N2CC(CC(N)=O)C2)cc1`, which “Percent Effect” value (50 µM) is on record?
A: The value was -6.52%.

Q: Which “Percent Effect” value (50 µM) does the source give for `Cc1n[nH]c(SCCN)n1` here?
A: Its value is 7.335%.

Q: With `COc1ccc(F)c(F)c1C(=O)N1CCC(CN)C1` (stereo unspecified) as the compound, how does the “Percent Effect” value (50 µM) read?
A: Its value is -13.62%.

Q: Which “Percent Effect” value (50 µM) does the source give for `COc1ccc(CNC(=O)CN)cc1` here?
A: Its value is -16.08%.

Q: With `Cc1cc(NC(=O)COC(=O)c2cccc(F)c2)[nH]n1` as the compound, how does the “Percent Effect” value (50 µM) read?
A: The value was 3.257%.

Q: Which “Percent Effect” value (10 µM) does the source give for `CC(O)CNC(=O)NCc1cccnc1OC1CCCC1` (stereo unspecified) here?
A: Its value is -1.891%.

Q: With `CC(C)C(=O)N1CCN(CCc2ccccn2)CC1` as the compound, how does the “Percent Effect” value (50 µM) read?
A: Its value is -1.569%.

Q: With `COc1ccc(N2Cc3nc(N)ncc3C2=O)cc1` as the compound, how does the “Percent Effect” value (10 µM) read?
A: The value was 9.612%.

Q: With `O=C(Nc1ccncc1)N1CCN(CC2CC2)CC1` as the compound, how does the “Percent Effect” value (50 µM) read?
A: The value was 11.51%.

Q: For `O=S(=O)(c1ccc2c(c1)CCCN2)N1CCCC1`, which “Percent Effect” value (50 µM) is on record?
A: The value was 5.041%.

Q: Which “Percent Effect” value (10 µM) does the source give for `COc1ccc2[nH]cc(-c3ccnc(N4CCC(C)CC4)n3)c2c1` here?
A: The value was 11.49%.

Q: With `CNC(=O)CN1CCC(NC(=O)c2cccs2)CC1` as the compound, how does the “Percent Effect” value (50 µM) read?
A: The value was -6.649%.

Q: For `Cc1cccc(OCCc2noc(C3CNC3)n2)c1`, which “Percent Effect” value (50 µM) is on record?
A: The value was 82.99%.

Q: With `Cc1c(N)cnn1C1CCOCC1` as the compound, how does the “Percent Effect” value (50 µM) read?
A: Its value is -9.55%.

Q: With `CN1CCC(NC(=O)c2cc3ccccc3s2)C1=O` (stereo unspecified) as the compound, how does the “Percent Effect” value (50 µM) read?
A: The value was 52.45%.

Q: With `O=C(NCc1ccnc(NC2CC2)c1)C1CCCCC1` as the compound, how does the “Percent Effect” value (50 µM) read?
A: Its value is 17%.

Q: With `Cc1cccc(NC(=O)C2CCCNC2)n1` (stereo unspecified) as the compound, how does the “Percent Effect” value (50 µM) read?
A: Its value is -13.07%.

Q: Which “Percent Effect” value (10 µM) does the source give for `CN(C)c1cc(C2CCCN(C(=O)Cn3cc(Cl)cn3)C2)ccn1` (stereo unspecified) here?
A: Its value is 0.9748%.

Q: Which “Percent Effect” value (50 µM) does the source give for `Cc1c(S(=O)(=O)Nc2cccc(F)c2)cnn1C` here?
A: The value was -8.725%.

Q: With `NC(=O)Cn1cc(NC(=O)N2CCCC(O)C2)cn1` (stereo unspecified) as the compound, how does the “Percent Effect” value (10 µM) read?
A: Its value is -5.248%.

Q: For `CCn1nc(C)c2nc(C(C)C)nc(NCCc3ccc(O)cc3)c21`, which “Percent Effect” value (10 µM) is on record?
A: Its value is 48.01%.

Q: For `NCc1ccncc1OCC(F)(F)F`, which “Percent Effect” value (50 µM) is on record?
A: The value was 19.9%.

Q: Which “Percent Effect” value (50 µM) does the source give for `Cc1ccc(NC(=O)CCCNC(=O)C2CC2)cc1` here?
A: Its value is 98.6%.

Q: With `CC(C)n1ccc(CN2C(=O)CC(C)(C)C2=O)n1` as the compound, how does the “Percent Effect” value (50 µM) read?
A: Its value is 66.84%.

Q: Which “Percent Effect” value (50 µM) does the source give for `CCOC(=O)c1sc(O)nc1C` here?
A: The value was -0.2183%.

Q: Which “Percent Effect” value (50 µM) does the source give for `CCO[C@H]1CN(C)C[C@@H]1NC(=O)c1cnc(CC)nc1` here?
A: The value was 7.652%.

Q: For `CC(C)CC(=O)N1CC[C@H]2N(C)CC[C@@]2(C(=O)Nc2ccccc2)CC1.O=C(O)C(F)(F)F`, which “Percent Effect” value (10 µM) is on record?
A: Its value is 95.11%.

Q: For `C[C@H](N)c1ccc(F)cc1OC(F)F`, which “Percent Effect” value (50 µM) is on record?
A: The value was 1.744%.

Q: With `C=C/C=c1\c(=C/C)oc2c(NCc3ccccc3)nc(C)nc12` as the compound, how does the “Percent Effect” value (10 µM) read?
A: Its value is 54.55%.

Q: Which “Percent Effect” value (10 µM) does the source give for `OCCNc1nccc(-c2c[nH]nc2-c2ccco2)n1` here?
A: Its value is 54.25%.

Q: Which “Percent Effect” value (50 µM) does the source give for `Cn1nc(-c2nc(C(C)(C)C)no2)ccc1=O` here?
A: Its value is 3.371%.

Q: Which “Percent Effect” value (50 µM) does the source give for `COC(=O)c1cn(CC(=O)Nc2cccc(F)c2)nn1` here?
A: Its value is -28.09%.

Q: For `CCc1ncc(C(=O)c2ccc(OC)cc2)n1C`, which “Percent Effect” value (10 µM) is on record?
A: Its value is -0.6627%.

Q: With `CC(NC(=O)c1ccoc1)C(=O)Nc1nccs1` (stereo unspecified) as the compound, how does the “Percent Effect” value (50 µM) read?
A: Its value is -8.907%.

Q: Which “Percent Effect” value (50 µM) does the source give for `CC(=O)Nc1nc(CC(=O)NCc2ccco2)cs1` here?
A: Its value is -28.1%.

Q: With `CCOc1ccc(S(=O)(=O)N(C)Cc2cnn(CC)c2)cc1` as the compound, how does the “Percent Effect” value (10 µM) read?
A: The value was 22.15%.

Q: Which “Percent Effect” value (50 µM) does the source give for `C1CCC(COCCc2noc(C3CNC3)n2)C1` here?
A: Its value is 57.88%.

Q: For `CCOC(=O)NCCC(=O)N1CCCCCC1`, which “Percent Effect” value (50 µM) is on record?
A: The value was 12.12%.

Q: Which “Percent Effect” value (50 µM) does the source give for `CCC(N)c1cccc(OC)n1` (stereo unspecified) here?
A: Its value is -11.92%.

Q: For `NCCOCC1CCCO1` (stereo unspecified), which “Percent Effect” value (50 µM) is on record?
A: The value was -7.088%.

Q: For `CC(C)(CO)NCC(O)c1cccc(F)c1` (stereo unspecified), which “Percent Effect” value (50 µM) is on record?
A: The value was 95.56%.

Q: With `Cc1nnc(CNC(=O)Nc2ccc(F)cc2)o1` as the compound, how does the “Percent Effect” value (50 µM) read?
A: The value was -6.078%.

Q: Which “Percent Effect” value (50 µM) does the source give for `NCc1cccc(OCc2ccccn2)c1` here?
A: The value was -1.325%.

Q: With `Cc1nc(N2CCN(C(=O)C3CCCC3)CC2)c2c(n1)c(C)nn2C` as the compound, how does the “Percent Effect” value (10 µM) read?
A: The value was -37.24%.

Q: For `CN1CCCCC1CCC(=O)NCCCn1cccn1` (stereo unspecified), which “Percent Effect” value (50 µM) is on record?
A: Its value is -6.664%.

Q: With `Cc1nc(C2CCNCC2)cc(N(C)Cc2cc3cc(F)ccc3[nH]2)n1` as the compound, how does the “Percent Effect” value (10 µM) read?
A: The value was 63.01%.

Q: For `CCC(C(=O)Nc1ccc(C)cc1)N(C)C` (stereo unspecified), which “Percent Effect” value (50 µM) is on record?
A: Its value is -1.57%.

Q: Which “Percent Effect” value (50 µM) does the source give for `NC(=O)c1ccc(OCC(=O)c2ccccc2F)cc1` here?
A: Its value is -5.248%.

Q: For `NCc1nc(-c2ccccn2)no1`, which “Percent Effect” value (50 µM) is on record?
A: Its value is -15.18%.

Q: For `CC(C)CC(=O)Nc1cc(C(C)C)n[nH]1`, which “Percent Effect” value (50 µM) is on record?
A: The value was 12%.

Q: With `Cc1cc(C(=O)Nc2ccc(OCC(N)=O)cc2)on1` as the compound, how does the “Percent Effect” value (50 µM) read?
A: The value was 12.73%.

Q: With `Cn1cc(N2CC3(COCCN(Cc4nccs4)C3)OCC2=O)cn1.O=C(O)C(F)(F)F` (stereo unspecified) as the compound, how does the “Percent Effect” value (10 µM) read?
A: Its value is 3.864%.

Q: With `N#Cc1ccc(CN2CCNC(=O)C2c2cccs2)cc1` (stereo unspecified) as the compound, how does the “Percent Effect” value (10 µM) read?
A: Its value is 7.265%.
